Experimental data reported in PubChem BioAssay AID2587 (National Center for Advancing Translational Sciences (NCATS), 2010).
Activity calls are given as the source filed them. Calls follow the shape of the dose curve; as a rule, active = well fitted curve in the direction sought with a large enough effect; inactive = no such curve, though single readings can be large or run the other way.

Target: Lysosomal acid glucosylceramidase (Homo sapiens) (UniProt P04062)
Test: qHTS Assay for Inhibitors and Activators of N370S glucocerebrosidase as a Potential Chaperone Treatment of Gaucher Disease: Chaperone Activity in Gauche Fibroblasts After Multi-day Incubation with Compound
Conditions: GC immunofluorescence, 5 days
Excerpt: NIH Chemical Genomics Center [NCGC] NIH Molecular Libraries Probe Production Centers Network [MLPCN] MLPCN Grant: MH086442-01 Assay Submitter (PI): Wei Zheng Glucocerebrosidase (GC) catalyzes the hydrolysis of beta-glucocerebroside to glucose and ceramide in lysosomes. Mutations in the glucocerebrosidase gene result in Gaucher disease, an autosomal recessive lysosomal storage disorder. Many of the mutations encountered in patients with Gaucher disease are missense alterations that may cause misfolding, decreased stability and/or mistrafficking of this lysosomal protein. […] These inhibitors include iminosugar analogs and three non-iminosugar inhibitors identified from a previous HTS of 62,000 compounds with the wild type recombinant enzyme. However, the enhancement of enzyme activity by the chaperone action of an enzyme inhibitor must be balanced against the direct inhibition of the enzyme. An enzyme activator could also function as a chaperone by binding to the enzyme and helping to correct its misfolding and mistrafficking. […] This assay attempts to quantitate translocated glucocerebrosidase protein in patient-derived fibroblasts following extended compound incubation. […]
NCGC Assay Protocol Summary: 1. […] Visualized using a fluorescence microscope and the intensity of fluorescence in the selected areas were calculated. […]

Chain of Lysosomal acid glucosylceramidase (Homo sapiens) (P04062 whole entry N409S): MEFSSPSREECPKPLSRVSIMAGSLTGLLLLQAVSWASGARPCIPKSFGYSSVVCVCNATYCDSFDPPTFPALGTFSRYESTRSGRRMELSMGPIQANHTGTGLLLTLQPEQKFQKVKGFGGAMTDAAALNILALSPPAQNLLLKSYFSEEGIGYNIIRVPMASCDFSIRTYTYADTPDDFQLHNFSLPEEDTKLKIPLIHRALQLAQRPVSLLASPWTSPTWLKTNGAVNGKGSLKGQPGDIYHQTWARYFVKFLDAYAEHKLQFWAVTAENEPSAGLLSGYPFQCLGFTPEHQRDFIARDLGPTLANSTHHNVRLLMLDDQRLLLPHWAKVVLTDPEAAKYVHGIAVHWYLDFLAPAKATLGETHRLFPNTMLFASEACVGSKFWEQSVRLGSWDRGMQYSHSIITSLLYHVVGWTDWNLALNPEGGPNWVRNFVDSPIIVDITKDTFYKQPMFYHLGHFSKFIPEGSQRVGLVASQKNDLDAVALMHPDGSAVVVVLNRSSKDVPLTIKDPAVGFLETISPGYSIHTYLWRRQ

Row | Compound | Potency
1 | O=S(=O)(c1ccc2ccccc2c1)N1CCN(c2nc(-c3cccs3)nc3ccccc23)CC1 | 0.501 µM (active)
2 | S=C(NCCCc1cnc[nH]1)NCCCN(Cc1ccc(Cl)c(Cl)c1)c1ccc(Br)cn1 | 0.316 µM (active)
